Out of some 360,000 compounds screened, about 9,100 (2.5%) were called active. Roughly 4% stayed inconclusive and do not appear here. Many of the other results were omitted from the sample, so actives are more common in it than they were. Values without a mark were called inactive. No stated cut-off is given here; in the data, active means max response below about -50%; inconclusive means no clear call, values can overlap the other calls; inactive means above that.
On the % scale 0 is the no-effect control and ±100 the full control effect.

D(3) dopamine receptor (Homo sapiens), sequence (P35462 whole entry, looked up): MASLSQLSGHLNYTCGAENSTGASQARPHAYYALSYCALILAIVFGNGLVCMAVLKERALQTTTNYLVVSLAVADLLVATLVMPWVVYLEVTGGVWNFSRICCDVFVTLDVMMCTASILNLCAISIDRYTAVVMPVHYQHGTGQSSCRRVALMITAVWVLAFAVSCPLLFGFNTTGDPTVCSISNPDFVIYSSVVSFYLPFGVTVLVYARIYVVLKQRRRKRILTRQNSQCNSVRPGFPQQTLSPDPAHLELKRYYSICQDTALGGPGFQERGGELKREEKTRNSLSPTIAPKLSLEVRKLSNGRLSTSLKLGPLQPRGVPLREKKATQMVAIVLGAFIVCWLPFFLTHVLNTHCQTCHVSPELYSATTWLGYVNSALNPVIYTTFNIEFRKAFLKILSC

This experiment deals with D(3) dopamine receptor (Homo sapiens) (UniProt P35462). Put plainly: qHTS of D3 Dopamine Receptor Antagonist: qHTS. As to conditions: D3R cells, DiscoveRx beta-arrestin luminescence, antagonist mode; stronger effect = lower value. In a few lines:
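Cells expressing the human receptor were seeded at 1500 cells/well, incubated overnight at 37 degrees C in 5% CO2, then exposed to library compounds with dopamine controls for 90 minutes at 37 degrees C before luminescent detection.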
In general terms: Quantitative high-throughput screening tests each substance at several concentrations.
With `O=C(CSC(=S)N1CCOCC1)c1ccccc1`, the max response, negative = inhibition was -4.48%.

Consider `COc1cc(C(CCN2CCN(c3ccccc3)CC2)c2c(OC)cc(OC)c3ccc(=O)oc23)cc(OC)c1OC` (stereo not drawn), for which the max response, negative = inhibition is -84.7% (active).

For `O=[N+]([O-])c1ccc(N(CCO)Cc2ccccc2)c([N+](=O)[O-])c1`, the max response, negative = inhibition was 5.91%. The result for `COc1ccc(C(C#N)=C2C=CC(=NO)c3ccccc32)cc1` reads -54% (active). To `CC(C)Oc1cc(F)ccc1-c1cc(C(=O)Nc2ccc(F)cc2)[nH]n1` belongs -13.9%.

As to `O=C1[C@H]2[C@@H](c3ccc(C(F)(F)F)cc3)N[C@]3(CCCN(Cc4ccc(Br)cc4)C3=O)[C@H]2C(=O)N1Cc1ccccc1`, the max response, negative = inhibition was 29.8%. In the case of `COc1cccc2c1C(=O)c1c(O)c3c(c(O)c1C2=O)CC(O)(C(C)=NNC(=O)c1ccc(Cl)c(Cl)c1)CC3OC1CC(N)C(O)C(C)O1` (stereo not drawn), the max response, negative = inhibition was -50.5% (active). The result for `O=C(NCCS(=O)(=O)N1CCN(c2ccccc2)CC1)c1cc(=O)c2ccccc2o1` reads 9.87%; that for `CN(C)C(CNC(=O)c1cc2ccccc2o1)c1ccccc1` (stereo not drawn), -82.9% (active); that for `COc1ccc(OCC(=O)N2CCN(C(=O)c3cccs3)CC2)cc1`, 5.1%.

In the case of `O=C(CN1CCCCCC1)Nc1ccc(Br)cc1Br`, the max response, negative = inhibition is -12.8%. The result for `Cc1cccc(C(=O)OCC(=O)NC(C)C2CC3CCC2C3)c1O` (stereo not drawn) reads -13.8%; that for `COC(=O)Cc1c(O)ccn(Cc2cccc(C(F)(F)F)c2)c1=O`, -71.6% (active); that for `COc1ccc(C(=O)N2CCC(C(=O)Nc3cccc(C)c3)CC2)cc1OC`, 9.36%. Take `Oc1[nH]c2ccccc2c1N=Nc1c(F)c(F)c(F)c(F)c1F`: the max response, negative = inhibition was 17.9%.

As for `CC(C)(C)N(CC#CCC(O)(c1ccccc1)C1CCCC1)CCO` (stereo not drawn), the max response, negative = inhibition is 11.7%. To `COc1ccc(NS(=O)(=O)c2cccc3nsnc23)cc1Cl` belongs -6.5%. To `CCCc1nc2ccccc2n1C(C)C(=O)NC(C)(C)C` (stereo not drawn) belongs -12.7%. On to `COc1cc(CN2CC(C)CC(C)C2)cc([N+](=O)[O-])c1O` (stereo not drawn), for which the max response, negative = inhibition is 17.6%.

For the molecule `Cc1ccc(-n2c(O)c(C=Nc3ccc(S(=O)(=O)Nc4ncccn4)cc3)c3ccccc3c2=O)cc1C`, the max response, negative = inhibition was 1.71%.

Turning to `O=C(NCc1ccc2c(c1)OCO2)C12CC3CC(CC(C3)C1)C2`, the max response, negative = inhibition was 10.5%.

As to `CN1CCN(/N=C2/C(=O)Nc3ccc([N+](=O)[O-])cc32)CC1`, the max response, negative = inhibition is -3.16%.

Turning to `CCn1c(COc2ccc(OC)cc2)nnc1SCC(=O)Nc1cc(OC)ccc1OC`, the max response, negative = inhibition is 5.77%. To `CC(=O)Nc1ccc(-c2ccnc3c2CC(C(=O)NC(C)C)O3)cc1` (stereo not drawn) belongs 23.5%; to `COc1ccc(OCC(=O)Nc2ccc(N3CCC(C)CC3)cc2)cc1`, -0.541%. To `COc1ccc(-c2cc(C(=O)NCCCN3CCOCC3)no2)cc1` belongs 1.86%.

As to `CC(=O)NC1CC2CCCC(C1)N2CC(=O)Nc1ccccc1` (stereo not drawn), the max response, negative = inhibition was -23%. `CCOc1ccc(NS(=O)(=O)c2ccc(C(=O)NCC(c3ccccc3OC)N3CCCC3)cc2)cc1` (stereo not drawn): the max response, negative = inhibition was -13.6%.

On to `O=C(/C=C/[C@H]1O[C@@H](n2cnc3c(NC(=O)c4ccccc4)ncnc32)[C@H](O)[C@@H]1O)NCc1ccccc1`, for which the max response, negative = inhibition was 0%. Turning to `COc1ccc(C(=O)NCC[N+](C)(C)C)cc1`, the max response, negative = inhibition was 7.47%. As to `CC1(C)Cc2ccccc2-c2[nH]c(=S)[nH]c(=O)c21`, the max response, negative = inhibition was -54.5% (active).

Turning to `O=C(c1cc2ccccc2o1)N1CCN(Cc2ccccc2)CC1`, the max response, negative = inhibition is -77.4% (active). The result for `COc1ccc(NC(=O)C2Cc3c(-c4ccc5c(c4)OCO5)ccnc3O2)cn1` (stereo not drawn) reads -19.8%; that for `CCCNC(=O)C1(C)CCN1C(=O)Cc1ccc(-c2ccccc2)cc1` (stereo not drawn), -20.6%; that for `CCOC(=O)C1CCN(C(=O)COc2cccc3ccccc23)CC1`, 2.44%. In the case of `CC1C(=O)N(Cc2cn(CC3CCCCC3)nn2)CCS(=O)(=O)N1Cc1ccc(-c2cccc(N(C)C)c2)cc1` (stereo not drawn), the max response, negative = inhibition is 0%.

Turning to `CC1CN(c2nc(Nc3ccccc3)nc(N)c2[N+](=O)[O-])CC(C)O1` (stereo not drawn), the max response, negative = inhibition was 14.2%. To `O=C(CCn1c(=O)[nH]c2ccccc2c1=O)NCCCN1CCN(c2cccc(Cl)c2)CC1` belongs -71.4% (active); to `Fc1ccccc1OCCCCn1cncn1`, 2.5%.

For the molecule `O=C(N1CCCCC1)N1CCN(C(=O)N2CCCCC2)CC1`, the max response, negative = inhibition is -20.6%.

As to `Cc1cc(O)ccc1-c1cc(C(=O)NCc2cc(C(F)(F)F)cc(C(F)(F)F)c2)[nH]n1`, the max response, negative = inhibition is -17.9%. The result for `COC(=O)C(Cc1c[nH]c2ccccc12)NC(=O)CCNC(=O)c1ccco1` (stereo not drawn) reads 40%; that for `CCN1CCCC1CNC(=O)c1ccc2c(c1)NC(=O)/C(=C\c1ccccc1F)S2` (stereo not drawn), -21.4%. The result for `CCOC(=O)c1cc(-c2sc(NC(=O)c3ccccc3)nc2C)n(CCO)n1` reads -12.9%; that for `CCCCC[C@H](C)N1C[C@@H](COCc2ccccc2)Oc2cc(N3CC[C@@H](N(C)C)C3)ccc2S1(=O)=O`, 18.9%; that for `COc1ccc(OC)c(NC(=O)C2CCCN2S(=O)(=O)c2ccc3c(c2)CC(C)N3C(C)=O)c1` (stereo not drawn), -11.1%. `O=C1Nc2ccccc2-n2nnnc2C1N1CCN(c2cccc(C(F)(F)F)n2)CC1` (stereo not drawn): the max response, negative = inhibition was 11.4%. To `CCOc1ccc(NC(=O)N2CC=C(n3c(=O)[nH]c4ccccc43)CC2)cc1` belongs -51.2% (active); to `NC(=O)CSc1nnc(NC(=O)c2ccc(Br)o2)s1`, 4.15%; to `CC1(C)CN(CCc2ccccc2)C(=O)[C@H]1CC(=O)Nc1ccc(Br)cc1`, -16%. For the molecule `Cc1cc(Br)cn2c(Cc3ccccc3C(F)(F)F)c(-c3ccc(Cl)cc3)nc12`, the max response, negative = inhibition is 3.99%. The result for `O[C@@H]1C[C@H](c2ccccc2)N(Cc2cccs2)C[C@H]1n1cc(C2CC2)nn1` reads 2.45%. The result for `COc1ccc(-c2cc3nc(NCCOc4ccccc4)ccn3n2)cc1` reads 35.5%; that for `COc1c(O)ccc2c1CN1CCc3cc4c(cc3C1C2)OCO4` (stereo not drawn), -123% (active). To `Cc1ccc(S(=O)(=O)NC(=O)N2CCCN(Cc3ccc(F)cc3)CC2)cc1` belongs -51.3% (active); to `CN1OC[C@@H]2CN(C(=O)c3ccc(-c4ccccc4)cc3)[C@H](c3ccc(-c4cccc(F)c4)cc3)C[C@@H]21`, -51.6% (active); to `CCOc1ccccc1OCC(=O)Nc1ccccc1C(=O)NC1CC1`, 2%.

As to `Cc1c(-c2ccccc2)n[nH]c1C(=O)N=Nc1c(O)[nH]c2ccccc12`, the max response, negative = inhibition was 32.7%. The result for `COc1ccc(CC(=O)NCC(=O)N/N=C/c2cc(Br)ccc2OC)cc1` reads 20.7%; that for `Cc1cccc(N(CC(=O)N2CCCC2)S(C)(=O)=O)c1C`, -2.72%. To `CN1CCN(c2ccc3c(c2)OC[C@H](Cc2ccccc2)NS3(=O)=O)CC1` belongs -23%. To `CCCCCCCCN1C(=O)[C@H](CC(=O)NCc2cccc3ccccc23)C[C@@]2(C(=O)OC)CCCCC=C12` belongs 10.6%. As to `CCNC(=O)C1CCCN(C(=O)c2cc(F)ccc2C)CC1` (stereo not drawn), the max response, negative = inhibition was 15.3%. With `O=C(OC1CC2CC1[C@H]1CCCCN1C2=O)N1CCOCC1` (stereo partly drawn), the max response, negative = inhibition was 3.81%. With `CN(c1cccc(NC(=O)c2ccc(CN3CCc4ccccc4C3)cc2)c1)S(C)(=O)=O`, the max response, negative = inhibition is -69.7% (active).

Turning to `Cc1ccnc(SC2CC(=O)N(c3ccccc3)C2=O)n1` (stereo not drawn), the max response, negative = inhibition was -15.3%.

For `Cc1cc(NC(=O)CSCc2nc(-c3cccc(Cl)c3)oc2C)no1`, the max response, negative = inhibition was -28.8%. The result for `O=C(C(=O)N1CCC(c2ccccc2)CC1)c1ccccc1` reads 11.8%.

(Values after PubChem BioAssay AID652054 (National Center for Advancing Translational Sciences (NCATS), 2013).)
